Laboratory results from PubChem BioAssay (EPA / NIEHS).
Active and inactive are the calls of the source. The calls were made as follows: active = hit-call score of the fitted dose curve at least 0.9, where 1 is the maximum; inactive = score below 0.9.

Test: APR_HepG2_MitoticArrest_72hr: Apredica 72-hour HepG2 Assay for Mitotic Arrest (AID 2282918)
Conditions: high-content imaging, actives raise or lower the signal
Method: APR_HepG2_72hr is a cell-based, multiplexed-readout assay that uses HepG2, a human liver cell line, with measurements taken at 72 hours after chemical dosing in a 384-well plate.APR_HepG2_MitoticArrest_72hr is one of 10 assay component(s) measured or calculated from the APR_HepG2_72hr assay. It is designed to make measurements of cell phenotype, a form of morphology reporter, as detected with fluorescence intensity signals by HCS Fluorescent Imaging technology.Data from the assay component APR_HepG2_MitoticArrest_72hr was analyzed into 1 assay endpoint. This assay endpoint, APR_HepG2_MitoticArrest_72hr, was analyzed with bidirectional fitting relative to DMSO as the negative control and baseline of activity. Using a type of morphology reporter, measures of protein for gain or loss-of-signal activity can be used to understand the signaling at the pathway-level as they relate to the gene . Furthermore, this assay endpoint can be referred to as a primary readout, because this assay has produced multiple assay endpoints where this one serves a signaling function. To generalize the intended target to other relatable targets, this assay endpoint is annotated to the cell cycle intended target family, where the subfamily is arrest.
Cells were treated with dimethyl sulfoxide (DMSO) as a solvent control at a final concentration of 0.5% v/v or with compounds in DMSO with a resulting final DMSO concentration of 0.5% v/v. Compound treatment was done at concentrations of 0.39, 0.78, 1.56, 3.12, 6.24, 12.5, 25, 50, 100, and 200 uM in duplicate on each plate. Cells were treated with compounds for 1, 24, or 72 hr. Carbonyl […] m-chloro-phenylhydrazone (CCCP) and taxol were used as positive controls for mitochondrial function and cytoskeletal stability, respectively; DMSO served as the negative control for this experiment. Cells were fixed by the direct addition of 50 uL formaldehyde in Hank's Balanced Salt Solution (HBSS) to a final concentration of 3.7%. After incubation in the fixation medium for 30 min at room temperature (293-298 K), cells were rinsed twice with HBSS and treated with cell permeabilization buffer (16 uL of 0.5% Triton X-100) for 10 min at room temperature (293-298 K) before labeling. For mitochondrial membrane potential and mitochondrial measurements, pre-fixed cells were incubated with 50 uL of MitoTracker Red CMXRos (Invitrogen) at a concentration of 250 nM for 30 min before fixation. In the remaining cases, post-fixed cells were labeled by incubation with a multiplexed mixture of primary antibodies in HBSS for 60 min at room temperature (293-298 K) to detect immunoreactivity of c-Jun (1:500), phospho-histone H3 (1:100), phospho-histone H2A.x (1:200), p53 (1:400), alpha-tubulin (1:200) and Hoechst 33342 (2 ug/mL). Cells were labeled for multiplexed imaging on two separate plates: a) Hoechst 33342, MitoTracker Red, phospho-histone H3, and alpha-tubulin, and b) Hoechst 33342, phospho-histone H2A.x, and c-Jun. A final rinse with HBSS (50 uL) was performed before analysis. The primary and secondary antibodies for the proteins were phospho-histone H3 (rabbit anti-phospho-histone H3 and FITC-donkey anti-rabbit IgG), phospho-histone H2A.x (mouse anti-phospho-histone H2A.x and FITC-donkey anti-mouse IgG), c-Jun (rabbit anti-phospho-c-Jun and Cy3-donkey anti-rabbit IgG), p53 (sheep anti-p53 and Cy5-donkey anti-sheep IgG), alpha-tubulin (mouse anti-alpha-tubulin and Cy5-donkey anti-mouse IgG). These antibodies are available as the CellCiphr HepG2 assay kit (Millipore).Digital images of each well were captured using a Cellomics ArrayScan VTI (Thermo Scientific Cellomics) (0.8 NA objective, 0.63x optical coupler, and XF-93 filter set) at 20x magnification. The images were acquired using the autofocus feature of the ArrayScan instrument, which entails the following steps. First, the camera focuses on channel 1 (Hoechst 33342), where nuclei are identified. Second, a Z offset of 1 um is used for capturing mitochondria (MitoTracker Red). […]

SMILES | outcome | AC50
Oc1ccccc1 | inactive | –
CN(C)C(=O)C1(N2CCCCC2)CCN(CC[C@@]2(c3ccc(Cl)c(Cl)c3)CN(C(=O)c3ccccc3)CCO2)CC1 | – | 6.87 µM (active)
CCCCCc1ccc(N)cc1 | inactive | –
CCN(Cc1cccnc1)C(=O)c1cccc(Cl)c1[C@]1(C)C(=O)N(Cc2ccc(OC)cc2OC)c2ccc(Cl)cc21 | – | 21.8 µM (active)
NC(=O)c1nc(-c2cccc(-c3cc(F)ccc3OCC(F)(F)C(F)(F)F)c2)n[nH]1 | inactive | –
CCO[Si](CCCNC(N)=O)(OCC)OCC | inactive | –
O=C(O)Cn1c(=O)n(Cc2ccc(Br)cc2F)c(=O)c2ccc(Cl)cc21 | inactive | –
O=C=NCCCCCCN=C=O | inactive | –
O=C1CCC(C2CCCCC2)CC1 | inactive | –
O=C(Nc1ccc(Cl)cc1)Nc1ccc(Cl)c(Cl)c1 | – | 5.5 µM (active)
c1ccc2ccccc2c1 | – | 0.0415 µM (active)
O=C(O)c1ccccc1C(=O)OCc1ccccc1 | inactive | –
CCCCOC(=O)CC(CC(=O)OCCCC)(OC(C)=O)C(=O)OCCCC | – | 42 µM (active)
O=c1ccc2ccccc2o1 | inactive | –
CCCOC(=O)c1cc(O)c(O)c(O)c1 | inactive | –
CC/C(=C(/CC)c1ccc(O)cc1)c1ccc(O)cc1 | – | 91.2 µM (active)
CCCCCCCCCC(=O)O | inactive | –
CN(C[C@@H](CC[N+]12CCC(C3CCCCC3)(CC1)CC2)c1ccc(Cl)c(Cl)c1)C(=O)c1cc(C(F)(F)F)cc(C(F)(F)F)c1 | – | 36.3 µM (active)
CCCCCCCCCCCC[N+](C)(C)C | – | 13.2 µM (active)
CCCCCCCCN(C)CCCCCCCC | inactive | –

SMILES | outcome | AC50
CC(O)CC(C)(C)O (stereo not given) | inactive | –
CC[C@@H]1C[C@H](N(Cc2cc(C(F)(F)F)cc(C(F)(F)F)c2)C(C)=O)c2cc(C(F)(F)F)ccc2N1C(=O)OC(C)C | inactive | –
Clc1cc(Cl)c2c(c1)N=C1CCCCCN1C2 | inactive | –
COCC(C)OCC(C)OCC(C)O (stereo not given) | inactive | –
CO[C@H]1/C=C/O[C@@]2(C)Oc3c(C)c(O)c4c(O)c(c(/C=N/N5CCN(C)CC5)c(O)c4c3C2=O)NC(=O)/C(C)=C\C=C\[C@H](C)[C@H](O)[C@@H](C)[C@@H](O)[C@@H](C)[C@H](OC(C)=O)[C@@H]1C | – | 46.2 µM (active)
O=C(O)Cc1cc(I)c(Oc2ccc(O)c(I)c2)c(I)c1 | inactive | –
O=c1[nH]sc2ccccc12 | – | 9.46 µM (active)
Cc1cc2c(cc1C(F)(F)F)N(C(=O)Nc1ccc(Oc3cccnc3C)nc1)CC2 | – | 46.3 µM (active)
Cc1oc2c(NC(=O)c3c(Cl)cccc3Cl)cccc2c1C(C)(C)O | inactive | –
CC(C)(C)c1cc(/C=C2\SC(N)=NC2=O)cc(C(C)(C)C)c1O | – | 40.3 µM (active)
CCCCCCCCOC(=O)c1cc(O)c(O)c(O)c1 | – | 68.3 µM (active)
O=CCCCC=O | inactive | –
CCCCCCCCOc1ccc(C(=O)c2ccccc2)c(O)c1 | inactive | –
COc1cccc([C@H](O)C2CCN(CCc3ccc(F)cc3)CC2)c1OC | – | 102 µM (active)
O=C1O[C@H]([C@@H](O)CO)C(O)=C1O | – | 7.73 µM (active)
CC1(C)NC(=O)N(c2ccc([N+](=O)[O-])c(C(F)(F)F)c2)C1=O | inactive | –
CCCCCCCCCCCCO | inactive | –
CC(C)(C)c1csc(-c2cc3cc(OCc4ccccc4CC(=O)O)ccc3o2)n1 | inactive | –
c1ccc(C[n+]2cccc3ccccc32)cc1 | – | 109 µM (active)
C[C@]12CC[C@@H]3c4ccc(O)cc4CC[C@H]3[C@@H]1CCC2=O | inactive | –
